Data: PubChem BioAssay AID1159580 (chemical genetic matrix, 2015)
Out of some 5,500 compounds screened, about 2,000 (36%) were called active. Roughly 18% stayed inconclusive and do not appear here. Rule as the data show it: active = normalized growth mostly below about 0.91 (no sharp cut-off); inconclusive = no clear call, values can overlap the other calls; inactive = mostly above about 0.92. Some of the results follow.

Experiment: chemical genetic growth profiling, strain panel (AID 1159580);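 also: tested at 20 µM; growth read once vehicle control cultures reached saturation at 30 °C; 1 = growth at the plate median or of vehicle wells; lower values mean less growth of the strain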
Conditions: S. cerevisiae deletion strains, growth OD

Measured: normalized growth

Clc1ccc(C(OCCN2CCCCC2)c2ccccc2)cc1 (stereo not drawn)
active: locus YBR021W, strain FUR4, active compounds read low 0.833 | locus YDR137W, strain rgp1, active compounds read low 1.21 [resistant] | locus YDR388W, active compounds read low 0.924
inactive: locus YAL013W, strain DEP1, active compounds read low 1 | locus YAL021C, strain ccr4, active compounds read low 0.954 | locus YAL026C, strain drs2, active compounds read low 1.02 | locus YAL030W, strain snc1, active compounds read low 1.01 | locus YBL061C, strain skt5, active compounds read low 1.02 | locus YBR009C, strain hhf1, active compounds read low 1 | locus YBR023C, strain chs3, active compounds read low 1.02 | locus YBR171W, strain sec66, active compounds read low 1.02 | locus YBR229C, strain ROT2, active compounds read low 0.999 | locus YBR231C, strain swc5, active compounds read low 1.01 | locus YBR279W, strain paf1, active compounds read low 1.02 | locus YCL011C, strain gbp2, active compounds read low 1.03 | locus YCL016C, strain dcc1, active compounds read low 1.03 | locus YCL029C, strain bik1, active compounds read low 1.01 | locus YCL061C, strain MRC1, active compounds read low 1.02 | locus YCL069W, strain vba3, active compounds read low 1.02 | locus YCR088W, strain abp1, active compounds read low 1.02 | locus YDL005C, strain med2, active compounds read low 1.01 | locus YDL035C, strain GPR1, active compounds read low 0.986 | locus YDL040C, strain nat1, active compounds read low 1.02 | locus YDL074C, strain BRE1, active compounds read low 0.947 | locus YDL101C, strain DUN1, active compounds read low 1 | locus YDL134C, strain PPH21, active compounds read low 0.995 | locus YDL185W, strain tfp1, active compounds read low 1 | locus YDL192W, strain arf1, active compounds read low 1.01 | locus YDR001C, strain nth1, active compounds read low 1.02 | locus YDR069C, strain doa4, active compounds read low 0.969 | locus YDR101C, strain arx1, active compounds read low 0.982 | locus YDR150W, strain NUM1, active compounds read low 1.01 | locus YDR159W, strain sac3, active compounds read low 1.03 | locus YDR162C, strain NBP2, active compounds read low 0.993 | locus YDR195W, strain ref2 1.07 | locus YDR297W, strain sur2, active compounds read low 1.03 | locus YDR318W, strain mcm21, active compounds read low 0.983 | locus YDR334W, strain swr1, active compounds read low 1.03 | locus YDR335W, strain msn5, active compounds read low 1.03 | locus YDR392W, strain spt3, active compounds read low 1.04 | locus YDR502C, strain sam2, active compounds read low 0.983 | locus YEL003W, strain gim4, active compounds read low 1.01 | locus YEL037C, strain rad23, active compounds read low 1.02 | locus YEL061C, strain CIN8 (second series), active compounds read low 1.03 | locus YEL061C, strain CIN8, active compounds read low 1.01 | locus YER015W, strain faa2, active compounds read low 1.02 | locus YER016W, strain bim1, active compounds read low 1.02 | locus YER110C, active compounds read low 1 | locus YER111C, strain swi4, active compounds read low 1.01 | locus YER155C, strain BEM2 (second series), active compounds read low 1.01 | locus YER155C, strain BEM2, active compounds read low 1 | locus YER167W, strain BCK2, active compounds read low 0.998 | locus YFR010W, strain ubp6, active compounds read low 0.986 | locus YGL078C, strain dbp3, active compounds read low 0.99 | locus YGL086W, strain mad1, active compounds read low 0.974 | locus YGL167C, strain pmr1, active compounds read low 1.02 | locus YGL173C, strain kem1, active compounds read low 1.01 | locus YGL227W, strain vid30, active compounds read low 1.02 | locus YGL240W, strain doc1, active compounds read low 1.02 | locus YGL248W, strain PDE1, active compounds read low 0.99 | locus YGL253W, strain hxk2, active compounds read low 1.02 | locus YGR078C, strain PAC10, active compounds read low 0.977 | locus YGR135W, strain pre9, active compounds read low 0.951 | locus YGR229C, strain SMI1, active compounds read low 0.901 | locus YGR252W, strain gcn5, active compounds read low 0.888 | locus YHR013C, strain ard1, active compounds read low 0.895 | locus YHR027C, strain rpn1, active compounds read low 1.03 | locus YHR030C, strain SLT2, active compounds read low 1 | locus YHR079C, strain IRE1 (second series), active compounds read low 0.994 | locus YHR094C, strain hxt1, active compounds read low 0.997 | locus YHR129C, strain ARP1, active compounds read low 1 | locus YHR142W, strain chs7, active compounds read low 1.01 | locus YHR200W, strain rpn10, active compounds read low 0.989 | locus YIL066C, strain RNR3, active compounds read low 0.988 | locus YIL073C, strain SPO22, active compounds read low 1.12 | locus YIL125W, strain kgd1, active compounds read low 1 | locus YIR030C, strain dcg1, active compounds read low 0.996 | locus YJL092W, strain hpr5, active compounds read low 1.02 | locus YJL095W, strain BCK1 (second series), active compounds read low 1.03 | locus YJL095W, strain BCK1, active compounds read low 0.913 | locus YJL115W, strain asf1, active compounds read low 1.02 | locus YJL129C, strain trk1, active compounds read low 1.04 | locus YJL134W, strain LCB3, active compounds read low 1 | locus YJL154C, strain vps35, active compounds read low 1.01 | locus YJL164C, strain tpk1, active compounds read low 1.02 | locus YJL166W, strain qcr8, active compounds read low 1.01 | locus YJL168C, strain set2, active compounds read low 1 | locus YJL187C, strain SWE1 (second series), active compounds read low 0.983
